Bioassay records deposited in PubChem BioAssay by National Center for Advancing Translational Sciences (NCATS).
The entries come from a sample that favours hits as a whole.
Pf Dd2 growth = Plasmodium falciparum Dd2 growth inhibition | AID 1347417 | Potency, µM (highest dose often 28.9 µM), for the others: at the highest dose activity, negative = inhibition, actives largely listed as inhibitors | P. falciparum Dd2 growth, SYBR Green, 72 h | 120,000 compounds, 4.3% hits; active means well fitted inhibition curve with a large enough effect;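 further: plate controls were DMSO vehicle for no effect and reference drug for full effect; nearly all actives have a fitted effect of over 65% in size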
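Readout: SYBR Green fluorescence, 485 nm excitation, 535 nm emission, after ~16 h lysis at 37C. Before that, Dd2-infected red cells (2.5% hematocrit) grew 72 h with compound, 29 uM top final concentration.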
* hit, by the source's call; i = inactive; [ ] = dose if it differs, or a comment. Potency means the concentration at half of the fitted maximal effect.

SMILES	Pf Dd2 growth
N#Cc1ccc(C(=O)N2C[C@@H]3C[C@H](C2)c2ccc(-c4cc5ccccc5s4)c(=O)n2C3)cc1	13.9%
COc1ccc(CCc2nc(C3CC(=O)N(c4ccc(F)c(Cl)c4)C3)no2)cc1 (stereo not drawn)	116.8%
O=C(O)c1cc(-n2c(/C=C\c3ccc(F)cc3)nc3ccccc3c2=O)ccc1Cl	-12.2%
CCNC(=O)c1ccc2c(c1)C1(CCCN(C)C1)CN2C (stereo not drawn)	i
Cc1ccc(-c2cccc(CN3CC4CCC(C3)N4c3ccc(C(F)(F)F)cc3)c2)c(C)c1	185.1%
O=C(NC[C@H]1O[C@H](Cc2cc(COc3ccccc3)on2)CC[C@@H]1O)Nc1ccccc1	i
COCCN1C(=O)[C@H]2CN(Cc3ccc(C)o3)C[C@H]2C1=O	i
COc1ccc(C2CC(=O)c3c([nH]c(C(=O)OCc4ccccc4)c3C)C2)cc1OC (stereo not drawn)	-15.8%
CCNC(=O)N[C@H]1[C@H](O)[C@@H](N(C)CCN(C)C)[C@@H]2OC[C@H]1O2	i
Cc1ccc(C2NC(=O)c3n[nH]c(-c4cccs4)c32)cc1 (stereo not drawn)	-2.2%
CCN(Cc1ccccc1)C(=O)CCC[C@H]1NC[C@@H]2CC1CN(Cc1ccccc1)C2	12.6µM*
Cn1c(CN2CCOC[C@H]2c2ncc(-c3ccc(Cl)s3)[nH]2)nc2ccccc21	11.2µM*
CCOc1ccc(C(=O)c2cn(Cc3ccc(OC)cc3)c3cc(OC)c(OC)cc3c2=O)cc1	10µM*
COc1ccc(C(=O)N2CCN(C(=O)c3nnn4c3COC(c3ccc(Cl)cc3)C4)CC2)c(C)c1 (stereo not drawn)	-26.8%
O=C1[C@@H]2CSC(c3ccc(C(F)(F)F)cc3)N2C(=O)N1c1ccccc1 (stereo partly drawn)	11.5%
COc1cccc(N2CCN(C(=O)c3cnn(-c4ccc(C)cc4C)c3C3CCN(C(=O)OC(C)(C)C)CC3)CC2)c1	6.31µM*
O=C(Cc1csc(-c2ccccc2)n1)N1CCCC(c2ccn[nH]2)C1 (stereo not drawn)	3.3%
Cc1ccc(-c2cn3c(n2)CO[C@@H](CNCc2ccc(-c4ccccn4)cc2)C3)cc1	12.6µM*
O=C(O)c1ccccc1C(=O)N[C@H]1CO[C@H]2[C@@H]1OC[C@@H]2n1nnnc1Oc1ccc(-n2cncn2)cc1	4.4%
COc1ccc(NC(=O)c2cc3c(=O)n(C)c4ccccc4c3s2)cc1Cl	4.3%
O=C1COc2ccc(-c3ccoc3)nc2CN1Cc1ccc(C(F)(F)F)cc1	12.6µM*
O=C(CCC1CCN(S(=O)(=O)c2ccccc2)CC1)NC1CCS(=O)(=O)C1 (stereo not drawn)	-10.4%
CC(C)(C)OC(=O)N1CCC(c2c(C(=O)N3CCN(C(=O)c4ccco4)CC3)cnn2-c2ccc(Cl)cc2)CC1	103.7%[5.79 µM]
Cc1ccc(C(=O)N2CCN(c3nnc4ccccn34)CC2)cc1C	-13.9%
COCC1CN(Cc2c[nH]c3ccccc23)CC12CCNCC2 (stereo not drawn)	6.5%
SMILES	Pf Dd2 growth
CNC(=O)c1cccc(-c2cnc(Nc3ccc(Cl)cn3)c3c2CCO3)c1	i
CC(C)C(=O)NCCc1noc(C2CC2)n1	26.3%
Cc1noc(C)c1S(=O)(=O)N1CCC2(CC1)CC(N(C)Cc1ccccc1)CCO2 (stereo not drawn)	-8.1%
CCc1ccc(S(=O)(=O)c2cn(Cc3ccc(OC)cc3)c3cc(OC)c(OC)cc3c2=O)cc1	11.2µM*
CCOCc1nc(C2CCCN(C(=O)C(CC)CC)C2)no1 (stereo not drawn)	38.2%
CC[C@H]1CN(C(=O)C(C)(C)C)CC[C@H]1CC(=O)N(CC)C(=O)NCCCN(C)C	-27.2%[44.1 µM]
COC[C@@H]1CN(C(=O)c2cc(OC)cc(OC)c2)C[C@H]1c1ccncc1	-10.1%
O=C(Cn1ncc(N2CCNCC2)cc1=O)NCCc1ccc(F)cc1	-6.7%
COC[C@@H]1CN(Cc2ccc(F)cc2F)C[C@H]1C(=O)NC1CC1	-28.7%
Cc1nc2c(C(=O)NCCc3ccc(Cl)cc3)c[nH]n2c(=O)c1Cc1ccccc1F	29.6%
Cc1noc(C)c1-c1cc(-c2ccccc2O)cn2cncc12	14.1µM*
COCC[C@]1(O)CCN(C(=O)c2ccccc2Cl)C[C@H]1C	-6.7%
COCCOc1ccc2c(n1)CCN(C(=O)C1CCCC1)C2	i
COc1ccc(Cl)cc1-c1ccc2c(c1)C(=O)N1C[C@@H](NS(=O)(=O)c3ccc(F)cc3)C[C@H]1C(=O)N2	7.08µM*
CCOc1ccc(CC(=O)N2CCC(Oc3nccnc3N(C)C)C2)cc1 (stereo not drawn)	9.8%
CCn1cc(C(=O)N2CCCC(CCc3cccc(F)c3)C2)cn1 (stereo not drawn)	1.6%
O=C(CCc1nnc(CCc2c[nH]c3ccccc23)o1)N1CCCC1c1nccs1 (stereo not drawn)	-23.3%
Cc1noc(C2CC3(CCN(C(=O)c4cc5ccccc5[nH]4)CC3)CN2C)n1 (stereo not drawn)	-14.6%
C=CCNC(=O)[C@@H]1CCCN1C1(C(=O)NC)CCOCC1	0.6%[44.1 µM]
CCCOc1cccc(C2c3c(-c4ccccc4O)n[nH]c3C(=O)N2Cc2ccco2)c1 (stereo not drawn)	5.62µM*
